Compounds without any hit were thinned out: in the full panel of roughly 83,000, 20% have a hit.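 Assay: single dose, 48 h. Readout: percent growth (0 = no net growth; negative = cell death). Active: <10.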 Calls of active or inactive are those of the source.

This experiment relates to HL-60(TB) leukemia. Description: NCI-60 one-dose screen, 48 h (100 = growth as untreated, 0 = no growth, -100 = all killed). The settings on record: 10 µM unless noted.
Consider `O=C(/C=C/c1cccs1)Nc1ncc(Cc2ccccc2F)s1`, for which the growth is -40.2% (active).
For the compound `CCN(CC)CCCNc1cccc2c(C)cc(OC)nc12`, the growth is 106% (inactive).
For `COc1ccc(-c2cc(-c3nnc(SCC(=O)Nc4ccc(C(C)=O)cc4)n3-c3ccccc3)c3ccccc3n2)cc1OC`, the growth is 100% (inactive).
On to `Cn1cc(-c2csc(-c3cn(CCN)c4ccc(F)cc34)n2)c2cccnc21`, for which the growth was 47.1% (inactive).
For the compound `COc1ncnc2c1cnn2C`, the growth is 114% (inactive).
In the case of `C=C1C[C@@]2(C)C(CC[C@]3(C)C2CC=C2C4CC(C)(C)C[C@@H](OC(=O)/C(C)=C\C)[C@]4(C(=O)O)CC[C@]23C)C(C)(C)C1=O` (stereo not given in full), the growth is -32.4% (active).
Consider `C=CCN(CC=C)C(=O)[C@H](CC)[C@@H]1CC[C@@H](C)[C@@H]([C@H](C)[C@@H](O)[C@@H](C)C(=O)[C@H](CC)C2O[C@]3(C=C[C@@H](O)[C@]4(CC[C@@](C)([C@H]5CC[C@](O)(CC)[C@H](C)O5)O4)O3)[C@H](C)C[C@@H]2C)O1` (stereo not given in full), for which the growth is -36.8% (active).
For the compound `O=C1Cc2c(sc3c(F)cccc23)C(c2ccccc2[N+](=O)[O-])N1` (stereo not given), the growth is 116% (inactive).
`CSc1nc2c(c(=O)n1C)CN(Cc1ccccc1)C(=O)CN2`: the growth was 84.9% (inactive).
Take `COc1ccccc1-n1c(-c2csc(NC(C)=O)n2)n[nH]c1=S`: the growth was 96.6% (inactive).
On to `COc1cc(/C=C2\C(=O)ON=C2C)cc(OC)c1OC`, for which the growth is 98.1% (inactive).
For `CC1CCC2(C(=O)O)CCC3(C)C(=CCC4C5(C)CC(O)C(O)C(C)(CO)C5C(O)CC43C)C2C1C` (stereo not given), the growth is 118% (inactive).
For the compound `O=C(Cc1ccc(/C=C/C(=O)c2ncc[nH]2)cc1)Nc1ccc(F)cc1`, the growth was -17.3% (active).
The result for `CCC1(C(C)C)NC(=O)NC1=O` (stereo not given) reads 100% (inactive); that for `CCOC(=O)c1cc(/C(=N\O)c2cc(OC)c(OC)c(OC)c2)n2cc(C)cc(C)c12`, 9.42% (active); that for `COc1cc(C(=O)/C=C/c2c(C(F)(F)F)nc3ccccn23)cc(OC)c1OC`, -9.98% (active).
The figure for `Nc1nonc1-c1nc2ccccc2n1CC(=O)Nc1ccc2c(c1)COC2=O` is 100% (inactive).
In the case of `O=C1CN2CCC1C/C2=C\c1ccnc2c(Cl)cccc12` (stereo not given), the growth is 91.8% (inactive).
Consider `O=C(Nc1cccc(-n2ccc3c(NC(=O)c4ccccc4)ncnc32)c1)Nc1ccc(Cl)c(C(F)(F)F)c1`, for which the growth was -1.92% (active).
Regarding `COc1ccc(Cn2cc3c(c2-c2cc(OC)c(OC)c(OC)c2)CCc2cnoc2-3)cc1[N+](=O)[O-]`, the growth was 11% (inactive).
The result for `O=C1c2ccccc2CCc2ccccc21` reads 90% (inactive); that for `CC(C)CCN(CCCNc1c2c(nc3cc(Cl)ccc13)CCCC2)CCC(C)C`, 70.4% (inactive).
As for `COc1cc2c(=O)n(CCCn3ccnc3)c3c4cc5c(cc4ccc3c2cc1OC)OCO5`, the growth is -15.2% (active).
As to `C/C(=C\CCc1ccsc1)CC/C=C(\C)CCCN1CCSCC1`, the growth is 67.7% (inactive).
Consider `COc1ccc(-c2cc(C(=O)Nc3nc4cc(C)c(C)cc4s3)nc3cc(-c4ccccc4)nn23)cc1OC`, for which the growth was 98.2% (inactive).
As to `COc1ccc(C(=O)N/N=C/c2ccc(O)cc2O)cc1Nc1ccnc(C(F)(F)F)c1`, the growth was 14.4% (inactive).
For `CCOC(=O)c1ccc(NC(=O)Nc2ncc(Cl)cc2Cl)cc1`, the growth was 95.5% (inactive).
In the case of `CCO/C=N/C1=C(C#N)C(c2ccc(Cl)cc2)c2c(c3ccccc3n(C)c2=O)O1` (stereo not given), the growth is 53.4% (inactive).
With `CC(C)CSc1nc(Nc2ccccc2)c(C#N)c(-c2ccc(F)cc2)n1`, the growth is 73.4% (inactive).
The result for `NCCC(=O)c1ccc(Cl)cc1` reads 95.6% (inactive); that for `Nc1ccc(CC(=O)O)c(N)c1`, 102% (inactive); that for `O=C(CN1C(=O)c2ccccc2S1(=O)=O)Nc1nc(-c2cc3ccccc3oc2=O)cs1`, 101% (inactive).
`CN(CCNc1ccc(C(=N)N)cc1)c1ccc(C(=N)N)cc1`: the growth was 91% (inactive).
Regarding `O=C1Nc2ccc(F)cc2C12Nc1cc(Cl)ccc1S2` (stereo not given), the growth was 65.5% (inactive).
Consider `Cc1c(C(=O)C(SC(=S)N2CCOCC2)SC(=S)N2CCOCC2)nnn1-c1ccc([N+](=O)[O-])cc1`, for which the growth was 91.3% (inactive).
Regarding `NC(=S)NN=C1CCCCC1`, the growth was 74.1% (inactive).
On to `COc1cccc(OC)c1OC(=O)c1ccccc1`, for which the growth is 110% (inactive).
`CC1=C[S+](c2ccccc2)c2cccc3cc4ccccc4c1c23` (stereo not given): the growth was -50.3% (active).
For `C=C1CCC2C3(C)COC(c4ccccc4)OC3CCC2(C)C1C/C=C1/C(=O)OCC1OC(C)=O` (stereo not given), the growth is 56% (inactive).
For `CN1CCN(c2ccc(NC3=CC(=O)c4ncncc4C3=O)cc2)CC1`, the growth is -32.1% (active).

The record behind these values is PubChem BioAssay (NCI).
